Molecules are shown by their SMILES. Results filed as inconclusive are left out. Activity calls are given as the source filed them. Calls come from the whole dose curve; as a rule, active = well fitted activation curve with a large enough effect; inconclusive = small, poorly fitted or top-dose-only effect; inactive = no such curve, though single readings can be large or run the other way.
Potency is the fitted concentration of half-maximal effect.

The target in this experiment is Cellular tumor antigen p53 (Homo sapiens) (UniProt P04637). The experiment in a line: Primary qHTS for small molecule compounds that upregulate eGFP-tagged delta133p53alpha (in N-terminal) cells. (AID 2060322).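 For activation: cells pre-induced with doxycycline then dosed without doxycycline; series mostly up to about 56 µM; 0% = DMSO vehicle and 100% = reference activator.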 Note: nearly all actives have a fitted effect of over 75% in size. As to conditions: NCI-H358 eGFP-delta133p53alpha fluorescence, 24 h; activation: hits give high values. In outline: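 NCI-H358 cells pre-induced 24 h with 10 ng/ml doxycycline for eGFP-delta133p53alpha, plated dox-free and exposed 24 h at 37C to titrated compounds. Fixed, Hoechst-stained; gated GFP peak intensity by laser scanning cytometry, normalized to DMSO (0%) and 57.5 uM 5-azacytidine (100%).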
Cellular tumor antigen p53 (Homo sapiens), sequence (P04637 whole entry, looked up): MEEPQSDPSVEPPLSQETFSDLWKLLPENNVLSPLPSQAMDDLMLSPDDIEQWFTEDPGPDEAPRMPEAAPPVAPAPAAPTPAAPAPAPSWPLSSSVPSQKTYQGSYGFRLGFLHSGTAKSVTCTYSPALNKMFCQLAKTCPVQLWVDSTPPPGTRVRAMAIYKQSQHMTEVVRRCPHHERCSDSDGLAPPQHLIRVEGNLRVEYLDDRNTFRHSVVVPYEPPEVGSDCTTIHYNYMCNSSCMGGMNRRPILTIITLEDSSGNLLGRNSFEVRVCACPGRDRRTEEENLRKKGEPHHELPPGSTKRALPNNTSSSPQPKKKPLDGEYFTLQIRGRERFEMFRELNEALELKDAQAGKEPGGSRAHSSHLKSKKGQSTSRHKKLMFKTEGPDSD
On the technique in general: In qHTS, concentration-response curves come from the screen itself.
With `CC(=O)O[C@@H]1CC2C3CCc4cc(OC(=O)c5ccccc5)ccc4C3CCC2(C)[C@H]1OC(C)=O` (stereo not given in full), the activation is 6.21% (inactive).

For the compound `CC(C)(C)c1ccc(C(=O)CCCCl)cc1`, the activation was 3.95% (inactive).

Take `CCCCOC(=O)CCCCCCCCC(=O)OCCCC`: the activation is -7.53% (inactive).

As to `COc1cc(C(C)C)c(Oc2cnc(N)nc2N)cc1I`, the activation is 3.67% (inactive).

As to `CC(=O)Nc1ccc(C(=O)O)cc1`, the activation was 26.6% (inactive).

Turning to `C[C@]12CCC3=C4CCC(=O)C=C4CC[C@@H]3[C@H]1CC[C@@]2(O)CC#N`, the activation is 7.95% (inactive).

On to `CC1(C)S[C@@H]2[C@H](NC(=O)[C@H](N)c3ccccc3)C(=O)N2[C@H]1C(=O)O`, for which the activation is -15.3% (inactive).

As to `CCC=CC[C@H]1C(=O)CC[C@@H]1CC(=O)OC`, the activation is 10.3% (inactive).

For `NC(=O)N[C@@H](CCC(=O)O)C(=O)O`, the activation was -5.02% (inactive).

Turning to `CC1(C)O[C@@H]2C[C@H]3[C@@H]4CCC5=CC(=O)C=C[C@]5(C)[C@@H]4[C@@H](O)C[C@]3(C)[C@]2(C(=O)CO)O1`, the activation is 10.4% (inactive).

For `Cc1cc(=O)n(-c2ccccc2)n1C`, the activation was -16.7% (inactive).

For the compound `NS(=O)(=O)c1cc(-c2nn[nH]n2)c(NCc2cccs2)cc1Cl`, the activation was 5.02% (inactive).

Regarding `CCCCCCCCCCCCCC(=O)OC(C)C`, the activation was 14.1% (inactive).

In the case of `CN(C)CCN1C(=O)c2ccccc2N(C)c2ccccc21`, the activation was 7.34% (inactive).

In the case of `O=C1OC(CN2CCOCC2)CN1/N=C/c1ccc([N+](=O)[O-])o1` (stereo not given), the activation is 5.02% (inactive).

For `N#CC(=Cc1ccc(O)c(O)c1)C(=O)NCc1ccccc1`, the Potency was 34.3 µM (active).

On to `Cc1ccc(-c2ccccc2C#N)cc1`, for which the activation was -11.9% (inactive).

As for `CN1CCN(CCCN2c3ccccc3Sc3ccc(S(=O)(=O)N(C)C)cc32)CC1`, the activation is 6.69% (inactive).

Regarding `C[n+]1c2cc(N)ccc2cc2ccc(N)cc21` (tested in a mixture with another compound), the activation was -29.9% (inactive).

Regarding `COc1ccc(CN(CCN(C)C)c2ncccn2)cc1`, the activation was 5.08% (inactive).

For the compound `CCN(CC)CCNc1ccc(CO)c2sc3ccccc3c(=O)c12`, the activation was 28.5% (inactive).

For `CCN(CC)CCOC(=O)C(c1ccccc1)C1CCCCC1` (stereo not given), the activation is 14.2% (inactive).

With `CCOC(=O)c1ccc(O)c(O)c1`, the activation was -23.2% (inactive).

On to `NC(=O)C1(N2CCCCC2)CCN(CCCC(=O)c2ccc(F)cc2)CC1`, for which the activation is 14.2% (inactive).

`C[C@@H]1CCC[C@H](C)N1`: the activation is 8.37% (inactive).

In the case of `CC(=O)Oc1ccc(C(=C2CCCCC2)c2ccc(OC(C)=O)cc2)cc1`, the activation was 9.6% (inactive).

`CO[C@@H]1C(N(C)C(=O)c2ccccc2)C[C@H]2O[C@]1(C)n1c3ccccc3c3c4c(c5c6ccccc6n2c5c31)C(=O)NC4=O` (stereo not given in full): the Potency is 9.68 µM (active).

In the case of `CC(C)=CCOc1ccc(/C=C/C(=O)c2ccc(OCC=C(C)C)cc2OCC(=O)O)cc1`, the activation was -1.67% (inactive).

With `O=C1[C@H]2CCCC[C@H]2C(=O)N1CCCCN1CCN(c2nsc3ccccc23)CC1`, the activation was 10.7% (inactive).

For the compound `Cc1cccc(C=NNc2cc(N3CCOCC3)nc(OCCc3ccccn3)n2)c1`, the activation is -13.3% (inactive).

As for `O=C1CCc2ccccc2O1`, the activation was -6.7% (inactive).

Consider `Nc1ncnc2nc[nH]c12`, for which the activation is 18.4% (inactive).

For the compound `O=C(O)C1CCC1`, the activation is -6.69% (inactive).

`Oc1ccccc1-c1nnco1`: the activation is -23.2% (inactive).

For `CCCC(=O)O[C@]1(C(=O)CCl)[C@@H](C)C[C@H]2[C@@H]3CCC4=CC(=O)C=C[C@]4(C)[C@@]3(F)C(=O)C[C@@]21C`, the activation is -8.37% (inactive).

In the case of `N#C/C(=C\c1ccc(O)c(O)c1)C(=O)c1ccc(O)c(O)c1`, the activation is -3.67% (inactive).

Consider `N[C@H]1C(O)O[C@H](CO)[C@@H](O)[C@@H]1O` (stereo not given in full), for which the activation was -0.837% (inactive).

`O=C(/C=C/c1ccc(O)c(O)c1)O[C@@H]1C[C@@](OC(=O)/C=C/c2ccc(O)c(O)c2)(C(=O)O)C[C@@H](O)[C@@H]1O`: the activation was 11.9% (inactive).

As to `CCN(CC)CCN`, the activation was -0.837% (inactive).

On to `CC(C)Cc1ccc(CC(=O)O)cc1`, for which the activation is -36.8% (inactive).
